From publication PMC9911399, “Two distinct binding modes provide the RNA-binding protein RbFox with extraordinary sequence specificity” come the findings set out here.

First the molecules themselves.
B1: CUUCACC (DNA:RNA)
RNA: GGGAGACCGGAAUUCAGAUUGUCCCUUCACCUUAAAUCCCGUCGUAGCCACCA
DNA 1: CAATCTGAATTCCGGTCTCCC
DNA 2: TGGTGGCTACGACGGGATT
B2: CGAGUAU (DNA:RNA)
RNA: B1 RNA with U26G, U27A, C28G, A29U, C30A, C31U
DNA 1: CAATCTGAATTCCGGTCTCCC
DNA 2: TGGTGGCTACGACGGGATT
B3: UGGUGGU (DNA:RNA)
RNA: GGGAGACCGGAAUUCAGAUUGUCCUGGUGGUUUAAAUCCCGUCGUAGCCACCA
DNA 1: CAATCTGAATTCCGGTCTCCC
DNA 2: TGGTGGCTACGACGGGATT
B4: CCCCUGG (DNA:RNA)
RNA: B1 RNA with U26C, U27C, A29U, C30G, C31G
DNA 1: CAATCTGAATTCCGGTCTCCC
DNA 2: TGGTGGCTACGACGGGATT
B5: UGGUUCC (DNA:RNA)
RNA: B3 RNA with G29U, G30C, U31C
DNA 1: CAATCTGAATTCCGGTCTCCC
DNA 2: TGGTGGCTACGACGGGATT
B6: UGGUUUU (DNA:RNA)
RNA: B3 RNA with G29U, G30U
DNA 1: CAATCTGAATTCCGGTCTCCC
DNA 2: TGGTGGCTACGACGGGATT
B7: UGGUUUC (DNA:RNA)
RNA: B3 RNA with G29U, G30U, U31C
DNA 1: CAATCTGAATTCCGGTCTCCC
DNA 2: TGGTGGCTACGACGGGATT
B8: UGUUUGG (DNA:RNA)
RNA: B3 RNA with G27U, G29U, U31G
DNA 1: CAATCTGAATTCCGGTCTCCC
DNA 2: TGGTGGCTACGACGGGATT
B9: UGGUUGU (DNA:RNA)
RNA: B3 RNA with G29U
DNA 1: CAATCTGAATTCCGGTCTCCC
DNA 2: TGGTGGCTACGACGGGATT
B10: CUGGUUG (DNA:RNA)
RNA: B1 RNA with U27G, C28G, A29U, C30U, C31G
DNA 1: CAATCTGAATTCCGGTCTCCC
DNA 2: TGGTGGCTACGACGGGATT
B11: UGGUUGG (DNA:RNA)
RNA: B3 RNA with G29U, U31G
DNA 1: CAATCTGAATTCCGGTCTCCC
DNA 2: TGGTGGCTACGACGGGATT
B12: GUCCUGG (DNA:RNA)
RNA: B1 RNA with C25G, U27C, A29U, C30G, C31G
DNA 1: CAATCTGAATTCCGGTCTCCC
DNA 2: TGGTGGCTACGACGGGATT
B13: UGGUUUG (DNA:RNA)
RNA: B3 RNA with G29U, G30U, U31G
DNA 1: CAATCTGAATTCCGGTCTCCC
DNA 2: TGGTGGCTACGACGGGATT
B14: UGGUUCG (DNA:RNA)
RNA: B3 RNA with G29U, G30C, U31G
DNA 1: CAATCTGAATTCCGGTCTCCC
DNA 2: TGGTGGCTACGACGGGATT
B15: CUACGGU (DNA:RNA)
RNA: B1 RNA with U27A, A29G, C30G, C31U
DNA 1: CAATCTGAATTCCGGTCTCCC
DNA 2: TGGTGGCTACGACGGGATT
B16: CUCUAUU (DNA:RNA)
RNA: B1 RNA with U27C, C28U, C30U, C31U
DNA 1: CAATCTGAATTCCGGTCTCCC
DNA 2: TGGTGGCTACGACGGGATT
B17: UGCCUAC (DNA:RNA)
RNA: B1 RNA with C25U, U26G, U27C, A29U, C30A
DNA 1: CAATCTGAATTCCGGTCTCCC
DNA 2: TGGTGGCTACGACGGGATT
B18: GGCUUCC (DNA:RNA)
RNA: B1 RNA with C25G, U26G, U27C, C28U, A29U
DNA 1: CAATCTGAATTCCGGTCTCCC
DNA 2: TGGTGGCTACGACGGGATT
B19: AAAUCUA (DNA:RNA)
RNA: B3 RNA with U25A, G26A, G27A, G29C, G30U, U31A
DNA 1: CAATCTGAATTCCGGTCTCCC
DNA 2: TGGTGGCTACGACGGGATT
B20: ACCACCC (DNA:RNA)
RNA: B1 RNA with C25A, U26C, U27C, C28A, A29C
DNA 1: CAATCTGAATTCCGGTCTCCC
DNA 2: TGGTGGCTACGACGGGATT
B21: UCUGUUU (DNA:RNA)
RNA: B3 RNA with G26C, G27U, U28G, G29U, G30U
DNA 1: CAATCTGAATTCCGGTCTCCC
DNA 2: TGGTGGCTACGACGGGATT
B22: CGUCGUG (DNA:RNA)
RNA: B1 RNA with U26G, A29G, C30U, C31G
DNA 1: CAATCTGAATTCCGGTCTCCC
DNA 2: TGGTGGCTACGACGGGATT
B23: CUGCACC (DNA:RNA)
RNA: B1 RNA with U27G
DNA 1: CAATCTGAATTCCGGTCTCCC
DNA 2: TGGTGGCTACGACGGGATT
B24: CCUGCAC (DNA:RNA)
RNA: B1 RNA with U26C, C28G, A29C, C30A
DNA 1: CAATCTGAATTCCGGTCTCCC
DNA 2: TGGTGGCTACGACGGGATT
B25: UGCACCG (DNA:RNA)
RNA: B3 RNA with G27C, U28A, G29C, G30C, U31G
DNA 1: CAATCTGAATTCCGGTCTCCC
DNA 2: TGGTGGCTACGACGGGATT
B26: UGCACGG (DNA:RNA)
RNA: B3 RNA with G27C, U28A, G29C, U31G
DNA 1: CAATCTGAATTCCGGTCTCCC
DNA 2: TGGTGGCTACGACGGGATT
B27: CUGCACG (DNA:RNA)
RNA: B1 RNA with U27G, C31G
DNA 1: CAATCTGAATTCCGGTCTCCC
DNA 2: TGGTGGCTACGACGGGATT
B28: UGCACCA (DNA:RNA)
RNA: B3 RNA with G27C, U28A, G29C, G30C, U31A
DNA 1: CAATCTGAATTCCGGTCTCCC
DNA 2: TGGTGGCTACGACGGGATT
B29: UGCACGA (DNA:RNA)
RNA: B3 RNA with G27C, U28A, G29C, U31A
DNA 1: CAATCTGAATTCCGGTCTCCC
DNA 2: TGGTGGCTACGACGGGATT
B30: UGCACGU (DNA:RNA)
RNA: B3 RNA with G27C, U28A, G29C
DNA 1: CAATCTGAATTCCGGTCTCCC
DNA 2: TGGTGGCTACGACGGGATT
B31: UGCCACG (DNA:RNA)
RNA: B1 RNA with C25U, U26G, U27C, C31G
DNA 1: CAATCTGAATTCCGGTCTCCC
DNA 2: TGGTGGCTACGACGGGATT

Numbering of substitutions follows the chain as printed; changes in the protein carry UniProt numbers. The full ranking holds about 16,000 sequences; the median of “ka relative to ugcaugu” is about 0.096, and the highest 2% start at about 0.35. The full list was thinned out, with the highest values kept by preference.

This experiment concerns the target T1, RBFOX1 RRM RbFoxmut (Fox-RRM*) (Homo sapiens, UniProt Q9NWB1 109-208, R118D;E147R;N151S;E152T).
T1 sequence: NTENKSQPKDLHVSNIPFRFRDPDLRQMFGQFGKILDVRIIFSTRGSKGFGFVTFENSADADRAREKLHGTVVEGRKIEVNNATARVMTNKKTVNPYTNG
Kind of experiment: EMSA; HiTS-Eq, 1 nM pool, 10 min; buffer printed only for the single-RNA assays: 10 mM Tris pH 7.5, 150 mM NaCl, 3.4 mM EDTA, 0.001% NP-40, 30 C. As to conditions: tags: His6 N-terminal (pET28a); label: 5' 32P. The essentials:
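Purified RbFox RRM (wild type or mutant) was equilibrated for 10 min in 50 µL with 1 nM of a 5′-radiolabelled pool of RNA with 7 randomized nucleotides, its flanks annealed to DNA oligonucleotides, across increasing protein concentrations. Free RNA was separated by 8% native PAGE, excised, reverse-transcribed, PCR-barcoded and sequenced on an Illumina HiSeq 2500. Relative association constants came from read-count changes of each variant against the control reaction, normalised to the cognate motif.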
In general terms: In EMSA bound probe runs differently from free probe, usually more slowly.
For B1, the binding signal was 0.0684 KA relative to UGCAUGU.

For the molecule B2, the binding signal was 0.143 KA relative to UGCAUGU.

Turning to B3, the binding signal is 0.161 KA relative to UGCAUGU.

For the molecule B4, the binding signal is 0.0629 KA relative to UGCAUGU.

Regarding B5, the binding signal was 0.157 KA relative to UGCAUGU.

As for B6, the binding signal was 0.0956 KA relative to UGCAUGU.

In the case of B7, the binding signal was 0.183 KA relative to UGCAUGU.

As for B8, the binding signal was 0.302 KA relative to UGCAUGU.

As for B9, the binding signal is 0.396 KA relative to UGCAUGU.

Consider B10, for which the binding signal was 0.458 KA relative to UGCAUGU.

For the molecule B11, the binding signal is 0.309 KA relative to UGCAUGU.

Consider B12, for which the binding signal was 0.075 KA relative to UGCAUGU.

B13: the binding signal is 0.874 KA relative to UGCAUGU.

Consider B14, for which the binding signal was 0.492 KA relative to UGCAUGU.

Regarding B15, the binding signal is 0.0878 KA relative to UGCAUGU.

As for B16, the binding signal is 0.107 KA relative to UGCAUGU.

B17: the binding signal is 0.105 KA relative to UGCAUGU.

Turning to B18, the binding signal was 0.142 KA relative to UGCAUGU.

B19: the binding signal was 0.088 KA relative to UGCAUGU.

For B20, the binding signal is 0.0531 KA relative to UGCAUGU.

As to B21, the binding signal was 0.0825 KA relative to UGCAUGU.

For the molecule B22, the binding signal is 0.156 KA relative to UGCAUGU.

For B23, the binding signal was 0.141 KA relative to UGCAUGU.

Consider B24, for which the binding signal is 0.09 KA relative to UGCAUGU.

On to B25, for which the binding signal is 0.223 KA relative to UGCAUGU.

Turning to B26, the binding signal is 0.308 KA relative to UGCAUGU.

Consider B27, for which the binding signal is 0.626 KA relative to UGCAUGU.

As to B28, the binding signal was 0.158 KA relative to UGCAUGU.

As to B29, the binding signal is 0.368 KA relative to UGCAUGU.

Regarding B30, the binding signal was 0.362 KA relative to UGCAUGU.

As for B31, the binding signal is 0.158 KA relative to UGCAUGU.
